Reference: PubChem BioAssay (NCATS)
Results filed as inconclusive are left out. Values without a mark were called inactive. Activity calls are given as the source filed them. Calls follow the shape of the dose curve; as a rule, active = well fitted curve in the direction sought with a large enough effect; inconclusive = small, poorly fitted or top-dose-only effect, or another doubt; inactive = no such curve, though single readings can be large; an effect the other way counts as inactive or inconclusive.

Columns and labels:
[1] = Quantitative High-Throughput drug screen in 47 multiple myeloma cell lines against the NCATS MIPE library collection: MOLP8_DSMZ cell viability assay (AID 1918977); also: nearly all actives have a fitted effect of over 45% in size; also: potency is read from the fitted curve at half-maximal effect
Procedure, shortened: (§1)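 ATP-based luminescence (CellTiter-Glo, 5 min RT incubation) quantified surviving cells following two days' treatment with MIPE 4.0 agents at 37 °C, 5% CO2.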

[2] = Quantitative High-Throughput drug screen in 47 multiple myeloma cell lines against the NCATS MIPE library collection: NCIH929_DSMZ cell viability assay (AID 1918978); also: nearly all actives have a fitted effect of over 35% in size; also: potency is read from the fitted curve at half-maximal effect
Procedure, shortened: as §1

[3] = Quantitative High-Throughput drug screen in 47 multiple myeloma cell lines against the NCATS MIPE library collection: MM1R_ATCC cell viability assay (AID 1918981); also: nearly all actives have a fitted effect of over 35% in size; also: potency is read from the fitted curve at half-maximal effect
Procedure, shortened: as §1

[4] = Quantitative High-Throughput drug screen in 47 multiple myeloma cell lines against the NCATS MIPE library collection: KMS28PE_JCRB cell viability assay (AID 1918983); also: nearly all actives have a fitted effect of over 35% in size; also: potency is read from the fitted curve at half-maximal effect
Procedure, shortened: as §1

[5] = Quantitative High-Throughput drug screen in 47 multiple myeloma cell lines against the NCATS MIPE library collection: SKMM1_PLB cell viability assay (AID 1919863); details: SKMM1 myeloma viability, CellTiter-Glo ATP, 48 h; viability: active compounds read low; also: nearly all actives have a fitted effect of over 35% in size; also: potency is read from the fitted curve at half-maximal effect; as to viability: series mostly up to about 46 µM
Procedure, shortened: as §1

[6] = Quantitative High-Throughput drug screen in 47 multiple myeloma cell lines against the NCATS MIPE library collection: XG6_PLB cell viability assay (AID 1919865); also: nearly all actives have a fitted effect of over 40% in size; also: potency is read from the fitted curve at half-maximal effect
Procedure, shortened: as §1

[7] = Quantitative High-Throughput drug screen in 47 multiple myeloma cell lines against the NCATS MIPE library collection: XG1_PLB cell viability assay (AID 1919866); also: nearly all actives have a fitted effect of over 35% in size; also: potency is read from the fitted curve at half-maximal effect
Procedure, shortened: as §1

[8] = Quantitative High-Throughput drug screen in 47 multiple myeloma cell lines against the NCATS MIPE library collection: VP6_DJ cell viability assay (AID 1919867); also: nearly all actives have a fitted effect of over 40% in size; also: potency is read from the fitted curve at half-maximal effect
Procedure, shortened: as §1

[9] = Quantitative High-Throughput drug screen in 47 multiple myeloma cell lines against the NCATS MIPE library collection: PCM6_Riken cell viability assay (AID 1919870); also: nearly all actives have a fitted effect of over 30% in size; also: potency is read from the fitted curve at half-maximal effect
Procedure, shortened: as §1

[10] = Quantitative High-Throughput drug screen in 47 multiple myeloma cell lines against the NCATS MIPE library collection: MM1S_ATCC cell viability assay (AID 1918980); also: nearly all actives have a fitted effect of over 45% in size; also: potency is read from the fitted curve at half-maximal effect
Procedure, shortened: as §1

[11] = Quantitative High-Throughput drug screen in 47 multiple myeloma cell lines against the NCATS MIPE library collection: L363_DSMZ cell viability assay (AID 1918984); also: potency is read from the fitted curve at half-maximal effect; nearly all actives have a fitted effect of over 40% in size
Procedure, shortened: as §1

[12] = Quantitative High-Throughput drug screen in 47 multiple myeloma cell lines against the NCATS MIPE library collection: KMS34_JCRB cell viability assay (AID 1918985); also: nearly all actives have a fitted effect of over 40% in size; also: potency is read from the fitted curve at half-maximal effect
Procedure, shortened: as §1

[13] = Quantitative High-Throughput drug screen in 47 multiple myeloma cell lines against the NCATS MIPE library collection: OCIMY7_PLB cell viability assay (AID 1918987); also: nearly all actives have a fitted effect of over 65% in size; also: potency is read from the fitted curve at half-maximal effect
Procedure, shortened: as §1

[14] = Quantitative High-Throughput drug screen in 47 multiple myeloma cell lines against the NCATS MIPE library collection: OCIMY5_PLB cell viability assay (AID 1918988); also: nearly all actives have a fitted effect of over 65% in size; also: potency is read from the fitted curve at half-maximal effect
Procedure, shortened: as §1

[15] = Quantitative High-Throughput drug screen in 47 multiple myeloma cell lines against the NCATS MIPE library collection: OPM1_PLB cell viability assay (AID 1918989)
Procedure, shortened: as §1

[16] = Quantitative High-Throughput drug screen in 47 multiple myeloma cell lines against the NCATS MIPE library collection: U266_ATCC cell viability assay (AID 1919864); also: nearly all actives have a fitted effect of over 35% in size; also: potency is read from the fitted curve at half-maximal effect;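 as to viability (% of DMSO control): 0% = media-only wells without cells and 100% = DMSO-only wells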
Procedure, shortened: as §1

[17] = Quantitative High-Throughput drug screen in 47 multiple myeloma cell lines against the NCATS MIPE library collection: PE2_PLB cell viability assay (AID 1919869); also: nearly all actives have a fitted effect of over 35% in size; also: potency is read from the fitted curve at half-maximal effect
Procedure, shortened: as §1

[18] = Quantitative High-Throughput drug screen in 47 multiple myeloma cell lines against the NCATS MIPE library collection: OCIMY1_PLB cell viability assay (AID 1918979)
Procedure, shortened: as §1

[19] = Quantitative High-Throughput drug screen in 47 multiple myeloma cell lines against the NCATS MIPE library collection: LP1_DSMZ cell viability assay (AID 1918982); also: nearly all actives have a fitted effect of over 35% in size
Procedure, shortened: as §1

[20] = Quantitative High-Throughput drug screen in 47 multiple myeloma cell lines against the NCATS MIPE library collection: UTMC2_PLB cell viability assay (AID 1919868); details: CellTiter-Glo ATP luminescence, 48 h; viability (% of DMSO control): at 45.8 µM;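 also: 100% = DMSO-only wells and 0% = media-only wells without cells; nearly all actives have a fitted effect of over 55% in size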
Procedure, shortened: as §1

c1cc2c(cc1[C@H]1OC[C@H]3[C@H]1CO[C@H]3c1ccc3c(c1)OCO3)OCO2
Potency [1]: inactive
Potency [2]: inactive
Potency [3]: inactive
Potency [4]: inactive
viability [5]: 134%
Potency [6]: 26.4 µM (active)
Potency [7]: inactive
Potency [8]: inactive
Potency [9]: inactive

O=C(N[C@@H](COc1ccc2[nH]c(=O)[nH]c2c1)c1ccccc1)c1cccn(Cc2ccc(F)c(F)c2)c1=O
Potency [1]: inactive
Potency [10]: 16.6 µM (active)
Potency [11]: 18.7 µM (active)
Potency [12]: inactive
Potency [6]: 18.7 µM (active)
Potency [7]: 5.26 µM (active)

CN1[C@H]2CC(O)C[C@H]1[C@H]1O[C@H]12 (stereo not given in full)
Potency [1]: 13.2 µM (active)
Potency [2]: 2.64 µM (active)
Potency [10]: 18.7 µM (active)
Potency [3]: 16.6 µM (active)
Potency [4]: 20.9 µM (active)
Potency [12]: 18.7 µM (active)
Potency [13]: 3.32 µM (active)
Potency [14]: 18.7 µM (active)
Potency [15]: 18.7 µM (active)
Potency [5]: 23.5 µM (active)
Potency [16]: 23.5 µM (active)
Potency [6]: 7.43 µM (active)
Potency [7]: 9.35 µM (active)
Potency [17]: 20.9 µM (active)
Potency [9]: 11.8 µM (active)

C=C[C@@H]1CN2CCC1C[C@@H]2[C@@H](O)c1ccnc2ccccc12 (stereo not given in full)
Potency [2]: 18.7 µM (active)
Potency [18]: inactive
Potency [10]: 13.2 µM (active)
Potency [3]: 16.6 µM (active)
Potency [4]: 18.7 µM (active)
Potency [13]: 7.43 µM (active)
Potency [14]: 20.9 µM (active)
Potency [15]: 16.6 µM (active)
Potency [5]: 23.5 µM (active)
Potency [16]: 13.2 µM (active)
Potency [6]: 18.7 µM (active)
Potency [7]: 23.5 µM (active)
Potency [17]: 23.5 µM (active)

CN(C)[C@@H]1C(=O)C(C(N)=O)=C(O)[C@@]2(O)C(=O)C3=C(O)c4c(O)cccc4[C@@](C)(O)[C@H]3[C@H](O)[C@@H]12
Potency [1]: 11.8 µM (active)
Potency [18]: inactive
Potency [10]: 5.9 µM (active)
Potency [3]: inactive
Potency [12]: 3.72 µM (active)
Potency [5]: 14.8 µM (active)
Potency [16]: 18.7 µM (active)
Potency [6]: 5.9 µM (active)
Potency [7]: 16.6 µM (active)
Potency [9]: inactive

CC[C@@H](C(N)=O)N1CCCC1=O
Potency [1]: inactive
Potency [18]: inactive
Potency [15]: 26.4 µM (active)
Potency [16]: inactive
Potency [7]: 23.5 µM (active)
Potency [9]: inactive

CCC(=O)OC1CCC2C3CCC4=CC(=O)CC[C@@]4(C)C3CC[C@]12C (stereo not given in full)
Potency [1]: inactive
Potency [18]: inactive
Potency [3]: inactive
Potency [19]: inactive
Potency [4]: inactive
Potency [12]: inactive
Potency [13]: 16.6 µM (active)
Potency [7]: inactive
Potency [9]: inactive

CC(=Cc1csc(C)n1)[C@@H]1C[C@H]2O[C@@H]2CCC[C@H](C)[C@@H](O)[C@@H](C)C(=O)C(C)(C)[C@@H](O)CC(=O)O1
Potency [2]: inactive
Potency [18]: inactive
Potency [10]: inactive
Potency [3]: inactive
Potency [4]: inactive
Potency [12]: inactive
Potency [13]: inactive
Potency [14]: inactive
viability [5]: 81.4%
Potency [6]: inactive
Potency [8]: inactive
Potency [17]: inactive
Potency [9]: inactive

COc1ccc(N(C(=O)Oc2c(C)cccc2C)c2ccnc(Nc3ccc(N4CCN(C)CC4)cc3)n2)c(OC)c1
Potency [1]: 3.72 µM (active)
Potency [18]: inactive
Potency [10]: 4.69 µM (active)
Potency [3]: 2.35 µM (active)
Potency [4]: 18.7 µM (active)
Potency [12]: 1.05 µM (active)
Potency [14]: 1.18 µM (active)
Potency [15]: 20.9 µM (active)
Potency [6]: 0.332 µM (active)
Potency [7]: 0.296 µM (active)
Potency [8]: 2.96 µM (active)
viability (% of DMSO control) [20]: 84% (active)
Potency [17]: 2.64 µM (active)
Potency [9]: 16.6 µM (active)
